# Measurements: the supplement of paper PMC6555819
# Experiments:
# Test in all cases: PBM binding z-score (relative to random genomic background probes); higher = stronger binding; sequences stand for … in GC…GCGATTGACAGCGTAGAATGAAGG
# [1] = system: FXR:RXRa (NR concentration 270 nM, RXRa partner concentration 90 nM)
# In short: (§1)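 Custom Agilent 4×180K protein-binding microarrays carried double-stranded probes. Their 34-nt variable regions held direct-repeat seeds, single-nucleotide variants, half-site ablations and random human genomic background sequences. Arrays were incubated 1 h with ligand-free nuclear receptor dimers in PBS pH 7.4, 2% milk, 0.02% Triton X-100, 1 mM DTT, 0.2 mg/mL BSA and 0.4 mg/ml salmon testes DNA. Antibodies against each partner (one per run) detected binding, and scanned fluorescence was regression-normalized. Binding z-scores use random background probes as reference.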
# [2] = system: LXRa:RXRa (NR concentration 270 nM, RXRa partner concentration 90 nM)
# In short: as §1
# [3] = system: LXRa homodimer (NR concentration 270 nM)
# In short: as §1
# [4] = system: LXRb:RXRa (NR concentration 270 nM, RXRa partner concentration 90 nM)
# In short: as §1
# [5] = system: LXRb homodimer (NR concentration 270 nM)
# In short: as §1
# [6] = system: PPARa:RXRa (NR concentration 270 nM, RXRa partner concentration 90 nM)
# In short: as §1
# [7] = system: PPARg:RXRa (NR concentration 180 nM, RXRa partner concentration 90 nM)
# In short: as §1
# [8] = system: PPARg:RXRa 270nM:90nM, anti-RXR (NR concentration 270 nM, RXRa partner concentration 90 nM)
# In short: as §1
# [9] = system: PPARg:RXRa 30nM:10nM, anti-RXR (NR concentration 30 nM, RXRa partner concentration 10 nM)
# In short: as §1
# [10] = system: PPARg:RXRa 90nM:30nM, anti-RXR (NR concentration 90 nM, RXRa partner concentration 30 nM)
# In short: as §1
Sequence,PBM binding z-score [1],PBM binding z-score [2],PBM binding z-score [3],PBM binding z-score [4],PBM binding z-score [5],PBM binding z-score [6],PBM binding z-score [7],PBM binding z-score [8],PBM binding z-score [9],PBM binding z-score [10]
TCATATAGGTAATACAGGTGAAAGACGGCATCTA,1.16,1.28,0.842,0.947,0.0154,1.94,1.92,2.73,4.26,3.41
AGTCAAAGTTCAGGACGAGCTAACGTAAAGCACG,3.87,3.76,0.971,1.55,0.0911,3.08,4.04,4.89,2.01,4.19
AATACAGTGTCACTAGGCCAGAGTAGGTACGAAT,-0.0447,0.0759,-0.316,-0.0896,-0.131,1.44,1.82,1.52,0.462,0.705
ACTAGTTGGTCAGCTGACGTCACACACAATTCGG,0.0857,0.103,-0.224,0.522,0.287,0.229,0.969,-0.246,-0.0374,-0.0611
CATACAGGGTCAGCTAGGCCAGAGTCGGGACGGC,4.49,3.06,-0.0518,1.97,0.537,4.21,3.11,3.03,0.551,1.92
AGAATGAGGTTACCAAAGATCAGGGGAACGCTTG,1.87,6,-0.402,3.15,-0.39,3.44,2.74,2.72,1.04,2
ACTTGCAGGCCAAGGGTCACTCAAGATTAGTCCG,2.94,2.83,0.304,2.98,0.0149,4.99,8.46,7.35,6.52,7.71
GCTAGCAGGCCATTTGGGTCATTCAATGACGGGC,0.317,0.0338,-0.598,0.324,-1.08,1.47,0.533,0.233,-0.872,-0.17
AATAAAGGGTCACTAGGCCAGAGTAGGTACGAAT,6.74,5.35,1.44,4.42,1.27,6.36,8.19,6.96,3.48,6.22
ATTTCTAGGTAAGACTCAGTTCAGTGAAGAACGC,0.897,0.946,0.909,0.543,1.31,0.972,0.289,0.947,0.807,0.822
TCAATTAGTTGAAGGGCAACCGACGAGTCCGTTT,0.718,0.5,0.203,0.456,-0.169,0.684,0.142,2.03,3.38,2.61
GGAATGAGGGCATTCGAGTTGATAGCATGGCGAT,1.71,2.3,-0.453,0.478,-0.43,2.13,1.46,1.52,0.439,1.05
